This is a sample that favours compounds with a hit; in the whole collection about 18% have one here.
TDP1 cell CPT: DT40-hTDP1 cell growth loss with CPT | chicken DT40 Tdp1-/-;hTDP1 cells + 20 nM CPT, ATP luminescence, 48 h | Potency, µM (highest dose often 46.2 µM), inactives show top-dose activity change, negative = growth inhibition, actives largely listed as inhibitors | 12% of 420,000 active | AID 686979; further: potency means the concentration at half of the fitted maximal effect; on the % scale 0 is the no-effect control and ±100 the full control effect; nearly all actives have a fitted effect of over 55% in size
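Chicken DT40 Tdp1-/- cells complemented with human TDP1, 400 cells/well, exposed to compounds plus 20 nM camptothecin for at least 48 h at 37 C; viability read as ATP content by CellTiter-Glo luminescence.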
TGFb inhibitor: blocks TGF-b signaling; HepG2 CAGA-GFP TGF-b/SMAD3 reporter, GFP fluorescence, 18 h; TGF-beta stimulated, 500 pg/mL final; Potency, µM (series often up to 46.1 µM), for inactives: at the highest dose activity, negative = inhibition, hits mostly inhibitors; 1.2% of 410,000 active; further: potency means the concentration at half of the fitted maximal effect; on the % scale 0 is the no-effect control and ±100 the full control effect; nearly all actives have a fitted effect of over 65% in size
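TGF-beta reporter screen: HEPG2 CAGA-GFP, 1% FBS, 500 pg/mL TGF-beta final, 18 h; per-cell GFP summed per well; curves fitted and categorized by class.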
TDP1 inh: TDP1 (human) enzyme inhibition; Q9NUW8; recombinant TDP1, AlphaScreen DNA substrate cleavage; Potency, µM (series often up to 130 µM), without a hit: at the highest dose activity change, negative = inhibition, hits mostly inhibitors; 0.28% of 350,000 active; further: potency means the concentration at half of the fitted maximal effect; on the % scale 0 is the no-effect control and ±100 the full control effect; nearly all actives have a fitted effect of over 40% in size
Target sequence (Q9NUW8 whole entry, looked up): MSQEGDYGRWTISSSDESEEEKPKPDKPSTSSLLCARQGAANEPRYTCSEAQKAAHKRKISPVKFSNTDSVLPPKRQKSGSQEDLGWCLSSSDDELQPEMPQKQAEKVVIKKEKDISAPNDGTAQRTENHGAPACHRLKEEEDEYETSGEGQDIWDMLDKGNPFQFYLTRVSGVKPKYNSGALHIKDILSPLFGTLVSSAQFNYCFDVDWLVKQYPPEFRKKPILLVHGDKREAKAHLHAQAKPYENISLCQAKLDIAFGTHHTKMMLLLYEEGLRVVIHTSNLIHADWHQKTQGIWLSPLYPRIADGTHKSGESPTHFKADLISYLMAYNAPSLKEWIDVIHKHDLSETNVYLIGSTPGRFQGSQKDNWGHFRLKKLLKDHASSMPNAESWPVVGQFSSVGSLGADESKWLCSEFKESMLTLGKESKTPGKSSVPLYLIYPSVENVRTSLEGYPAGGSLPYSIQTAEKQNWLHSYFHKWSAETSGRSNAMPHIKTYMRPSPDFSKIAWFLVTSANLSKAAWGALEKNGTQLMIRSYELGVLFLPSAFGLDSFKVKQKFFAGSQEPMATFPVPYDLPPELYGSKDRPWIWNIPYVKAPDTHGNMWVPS
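Steps: enzyme plus compound, 15 min RT; add biotin/phosphotyrosine-FITC oligonucleotide (15 nM final), react 5 min; add donor/acceptor beads (10 ug/ml final), 10 min; read AlphaScreen. Tdp1 at 1 nM final.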
HepG2 viability: HepG2 cytotoxicity, counter-screen for TGF-b inhibitors | HepG2 CAGA-GFP viability, ATP luminescence, 18 h | Potency, µM (top dose mostly 46.1 µM), for the others: at the top dose activity change, negative = cytotoxicity, actives largely listed as cytotoxic | 0.76% of 410,000 active | AID 588856; further: potency means the concentration at half of the fitted maximal effect
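HepG2 CAGA-GFP cells (1000/well, DMEM with 1% FBS) received compound, then TGF-beta at 500 pg/mL final, and were incubated 18 hours at 37 degrees C. Viability was read by CellTiter-Glo luminescence. Media-only wells were set as complete cell-killing and DMSO as no toxicity.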
DT40 TDP1 no CPT: qHTS for Inhibitors of human tyrosyl-DNA phosphodiesterase 1 (TDP1): qHTS in cells in absence of CPT; DT40 Tdp1-/- hTDP1 cells, no CPT, ATP luminescence, 48 h; Potency, µM (highest dose often 46.2 µM), without a hit: top-dose activity change, negative = growth inhibition, actives largely listed as inhibitors; 15% of 420,000 active; further: potency means the concentration at half of the fitted maximal effect; on the % scale 0 is the no-effect control and ±100 the full control effect; nearly all actives have a fitted effect of over 55% in size
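Compound effects on proliferation are scored in DT40 Tdp1-/-;hTDP1 cells in the absence of CPT. ATP levels (CellTiter-Glo luminescence) are recorded after a ≥48 hr, 37 °C incubation.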
IL1B secr inh: blocks inflammasome-driven IL-1 beta release; THP-1 LPS/ATP IL-1B secretion, AlphaLISA, 16 h; hits give low values; activity change, % at 57.5 µM; 4.7% of 360,000 active; AID 743279; in the data active means activity change below about -50%; inconclusive means mostly about -30% to -49%; further: on the % scale 0 is the no-effect control and ±100 the full control effect
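Secreted IL-1B measured by AlphaLISA bead assay after 16 h compound exposure of THP-1 cells; compounds (final up to 57.5 uM) added 1 h before LPS (250 ng/mL) and ATP (1.25 mM) stimulation; lower signal means less secretion.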
An asterisk follows results filed as active; [ ] = dose if it differs, or a comment. Unless noted, the call rests on the fitted dose curve; in most records, active means well fitted curve in the direction sought with a large enough effect; inconclusive means small, poorly fitted or top-dose-only effect, or another doubt; inactive means no such curve, though single readings can be large; an effect the other way counts as inactive or inconclusive.

`COc1ccccc1NC(=O)CSc1nnc(C)s1` gave TDP1 cell CPT -3%, TGFb inhibitor -17%, TDP1 inh 1%, HepG2 viability -13%, DT40 TDP1 no CPT 5% and IL1B secr inh 6.
`O=C1C2C3C=CC(C4CC34)C2C(=O)N1/N=C/c1ccc(-c2ccc(Cl)cc2[N+](=O)[O-])o1` (stereo unspecified) gave TDP1 cell CPT inconclusive, TGFb inhibitor -2%, TDP1 inh 5%, HepG2 viability -5%, DT40 TDP1 no CPT inconclusive and IL1B secr inh 0.
NC(=O)c1ccccc1NC(=O)CC12CC3CC(CC(Br)(C3)C1)C2 was read as TDP1 cell CPT -16%, TGFb inhibitor -7%, TDP1 inh 1%, HepG2 viability -16%, DT40 TDP1 no CPT -15% and IL1B secr inh 13.
`CCCCn1nnnc1C(c1ccccc1)N1CCN(c2ccc(C)cc2)CC1` (stereo unspecified) gave TDP1 cell CPT inconclusive, DT40 TDP1 no CPT 18µM* and IL1B secr inh -27.
`O=[N+]([O-])CC(c1ccc(F)cc1)c1c[nH]c2ccccc12` (stereo unspecified) gave TDP1 cell CPT 7.3µM*, TGFb inhibitor inconclusive, HepG2 viability -41%, DT40 TDP1 no CPT 6.5µM* and IL1B secr inh 0.
For Cc1ccc(CN2CCSc3ccc(C(=O)N4CCN(c5ncccn5)CC4)cc32)cc1 the results were TDP1 cell CPT 21µM*, TGFb inhibitor 2%, TDP1 inh 7%, HepG2 viability 2%, DT40 TDP1 no CPT 16µM* and IL1B secr inh -62*.
`O=c1c2ccccc2nc2sc(Nc3cccc(C(F)(F)F)c3)nn12` gave TDP1 cell CPT 0%, TGFb inhibitor -1%, TDP1 inh -3%, HepG2 viability -6% and DT40 TDP1 no CPT -5%.
c1cncc(OC2CCN(Cc3ccc4c(c3)CN(Cc3ccc5c(c3)OCO5)CCO4)CC2)c1 was read as TDP1 cell CPT -12%[9.04 µM] and DT40 TDP1 no CPT inconclusive.
`Nc1ccc(-c2ccc(N)c(O)c2)cc1O` gave TDP1 inh 12%.
Screening CCOC(=O)C1=CCN(S(=O)(=O)c2ccccc2Cl)C1c1ccccc1 (stereo unspecified) returned TDP1 cell CPT inconclusive, TGFb inhibitor 0%, HepG2 viability -2%, DT40 TDP1 no CPT 23µM* and IL1B secr inh 42.
For CC1(C)O[C@H]2[C@@H](O1)[C@@H](C(=O)Nc1ccccc1O)O[C@@H]1OC(C)(C)O[C@@H]12 the results were TDP1 cell CPT -18%, TGFb inhibitor -1%, TDP1 inh 8%, HepG2 viability -29% and DT40 TDP1 no CPT -10%.
For CCOc1cc(/C=C2/C(=N)N3C=CSC3=NC2=O)ccc1OCCCOc1ccccc1C the results were TDP1 cell CPT 10µM*, TGFb inhibitor inconclusive, TDP1 inh 0%, HepG2 viability -54%, DT40 TDP1 no CPT 8.2µM* and IL1B secr inh -2.
COCCN(C(=O)CSCC(=O)Nc1cccc(C)c1)c1c(N)n(Cc2ccccc2)c(=O)[nH]c1=O was read as TDP1 cell CPT 8%, TGFb inhibitor 0%, HepG2 viability -6%, DT40 TDP1 no CPT 33% and IL1B secr inh 28.
COc1ccc(S(=O)(=O)N2CCCCC2c2cc(C(=O)Nc3ccc(OC)cc3C)no2)cc1 (stereo unspecified) was read as TDP1 cell CPT 16µM*, TGFb inhibitor -22%, HepG2 viability -17%, DT40 TDP1 no CPT 18µM* and IL1B secr inh 9.
`Cn1cnc(S(=O)(=O)N2CCCCC2c2cc(C(=O)NCc3ccc(Cl)c(Cl)c3)no2)c1` (stereo unspecified) gave TDP1 cell CPT inconclusive, TGFb inhibitor inconclusive, HepG2 viability -26%, DT40 TDP1 no CPT 6.5µM* and IL1B secr inh -12.
`CC(=O)c1ccc(N2CCN(S(=O)(=O)c3ccc4c(c3)CC(=O)N4)CC2)cc1` gave TDP1 cell CPT -19%, TGFb inhibitor -5%, HepG2 viability -4%, DT40 TDP1 no CPT -25% and IL1B secr inh -13.
Cc1noc(NS(=O)(=O)c2ccc(NC(=O)c3nn(-c4ccccc4)ccc3=O)cc2)c1C was read as TDP1 cell CPT 0%, TGFb inhibitor -2%, TDP1 inh 5%, HepG2 viability 1%, DT40 TDP1 no CPT 18% and IL1B secr inh 8.
`Cc1ccc(CN2C(=O)N/C(=C/c3ccc(-c4ccc(C(=O)O)cc4)o3)C2=O)cc1` gave TDP1 cell CPT -11%, TGFb inhibitor -2%, TDP1 inh 22µM*, HepG2 viability -11%, DT40 TDP1 no CPT 20% and IL1B secr inh 0.
Screening Cc1cc(C(=O)CSc2nncs2)c(C)n1Cc1ccco1 returned TDP1 cell CPT -17%, TGFb inhibitor 0%, TDP1 inh 0%, HepG2 viability 20%, DT40 TDP1 no CPT 12µM* and IL1B secr inh 11.
CCN1C(=O)[C@H]2[C@@H](c3ccc(-c4cccc(Cl)c4)c(OC)c3)N[C@@](Cc3ccccc3)(C(=O)OC)[C@H]2C1=O was read as TDP1 cell CPT inconclusive, TGFb inhibitor inconclusive, TDP1 inh 0%, HepG2 viability 12%, DT40 TDP1 no CPT 18µM* and IL1B secr inh inconclusive.
For C=CC[C@@H]1C=C[C@@H](O/N=C\c2ccc(C(=O)N3[C@H](c4ccc(C)cc4)[C@@H](C)CC[C@H]3C(=O)OC)cc2)[C@@H](CO)O1 the results were TDP1 inh 9%[21 µM].
`O=S(=O)(NCc1nc2cccnc2n1Cc1ccc(F)cc1)c1ccc2c(c1)CCCC2` gave TDP1 cell CPT 18µM*, TGFb inhibitor inconclusive, TDP1 inh 8%, HepG2 viability -25% and DT40 TDP1 no CPT inconclusive.
